Source: PubChem (several laboratories)
Sampled rows, rich in hits. Any-hit rate of the full collection: about 3.7%.
BoNT-A LC inh2: BoNT/A light chain protease inhibitors, primary screen, biochemical, flow cytometry, MLPCN library; multiplex microsphere protease substrate cleavage; Botulinum neurotoxin type A light chain protease (Clostridium botulinum A str. ATCC 3502); inhibition, % at 10 µM; 0.17% of 360,000 active; further: plate controls were buffer without enzyme for full effect and enzyme alone for no effect
BoNT-F LC inh: BoNT/F light chain protease inhibitors, primary screen, biochemical, flow cytometry, MLPCN library. Botulinum neurotoxin type F light chain protease (Clostridium botulinum). Multiplex microsphere protease cleavage assay. inhibition, % at 10 µM. 0.22% of 360,000 active. AID 588497, 2011; in the data active means inhibition above about 35%, passing the limit was not always enough; inconclusive means no clear call, values can overlap the other calls; further: plate controls were buffer without enzyme for full effect and enzyme alone for no effect
Anthrax LF inh2: Bacillus anthracis LF protease inhibitors, primary screen, biochemical, multiplex microsphere, MLPCN library; multiplex microsphere protease cleavage assay; 0.12% of 360,000 active; inhibition, % at 10 µM; further: plate controls were buffer without enzyme for full effect and enzyme alone for no effect
Autofluor counter: compound fluorescence in toxin protease inhibitor counterscreen. 3.1% of 360,000 active. AID 624483. compound autofluorescence counterscreen, microsphere flow cytometry; hits give high values. fluorescence intensity (test concentration not listed); in the data active means fluorescence intensity above about 16000; inconclusive means no clear call, values can overlap the other calls
MazF activator: activators of E. coli MazEF toxin-antitoxin RNase, primary screen, biochemical, fluorescence, uHTS | activation, % at 20 µM | 0.32% of 350,000 active | Endoribonuclease toxin MazF (Escherichia coli (strain K12)), P0AE70 | FAM/BHQ RNA-DNA oligo cleavage fluorescence, 5 h; in the data active means activation above about 50%
Target sequence (P0AE70 whole entry, looked up): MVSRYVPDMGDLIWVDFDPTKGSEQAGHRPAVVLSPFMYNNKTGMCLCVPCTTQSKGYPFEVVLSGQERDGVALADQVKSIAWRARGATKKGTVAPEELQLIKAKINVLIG
Active calls of the source: *; ? = inconclusive; . = no result given. Unless noted, no stated cut-off is given here; in the data, active means inhibition above about 30%; inconclusive means no clear call, values can overlap the other calls; inactive means below that.

SMILES	BoNT-A LC inh2	BoNT-F LC inh	Anthrax LF inh2	Autofluor counter	MazF activator
COc1cc(/C=C(/C#N)C(=O)Nc2cc(C(F)(F)F)ccc2Cl)ccc1OCC(=O)Nc1cccc(C(F)(F)F)c1	0.6	-0.5	6.2	3143	-6.2
CC(=O)Oc1ccccc1C(=O)N(C1CCCCC1)C1CCCCC1	-0.5	-6.7	-4.9	3771	-3.3
CC(C)(C)c1cc2nc(NCc3cccc(Cl)c3)ccn2n1	0.0	-1.5	1.4	3339	.
CCC1(c2ccccc2)NC(=O)N(CC(=O)NC2CCCCCC2)C1=O (centres undefined)	0.5	?	-1.4	5541	2.9
Cc1cccc(-n2nnnc2SCC(=O)c2cc(C)n(Cc3ccco3)c2C)c1	?	-0.3	-0.1	22516*	-25.8
COc1ccc(-c2cc3c(c4c2ccn4C)C2CCC3O2)cc1OC (centres undefined)	0.9	-7.5	-4.0	6255	.
CSc1ccc(N2CCN(CCCNC(=O)Nc3ccccc3F)CC2)cc1	-3.6	-7.6	-2.2	24815*	8.0
Cc1ccc(N=C2NC(=O)/C(=C/c3cccs3)S2)cc1C	1.2	1.3	2.1	10283	54.3*
Cc1cccc2cc(C#N)c(NCCCn3ccnc3)nc12	3.2	1.1	5.1	19585*	-1.8
O=C(CSc1nnc2c(n1)[nH]c1ccccc12)Nc1ccc2c(c1)OCO2	?	0.3	-3.1	21923*	8.5
COc1ccc2c(c1OC)C(=O)OC2C/C(=N\NC(N)=O)c1ccccc1 (centres undefined)	-0.7	-3.0	-4.1	4181	-1.4
C/C(C=O)=C/c1ccccc1	0.5	3.2	-9.6	5541	-5.3
CCc1cccc(CC)c1NC(=O)C1CN(S(=O)(=O)c2ccccc2)CCN1S(=O)(=O)c1ccccc1 (centres undefined)	2.1	-5.9	3.2	2655	2.9
O=c1c2cc(N3CCOCC3)ccc2[nH]c(=S)n1CCCN1CCCCCC1	?	-5.0	-5.3	21083*	1.2
Cc1cc(C)cc(C(=O)OCC(=O)N2CCCCCC2)c1	0.3	-5.2	3.1	3838	5.1
O=C(CSc1ncccn1)NCCC1=CCCCC1	1.8	3.4	0.3	5183	6.5
O=C(Nc1ccccc1N1CCOCC1)c1cccc2c(Br)cccc12	-1.7	-5.4	4.9	4293	-1.2
O=C(Nc1ccc(O)c(-c2nc3ccccc3s2)c1)c1cc(=O)c2ccccc2o1	1.9	12.9	-1.4	7577	2.9
O=C1NC(=O)C2(Cc3ccccc3N3CCCC32)C(=O)N1Cc1ccccc1 (centres undefined)	?	2.6	-2.8	19390*	-0.1
Cc1cnc(=O)[nH]c1SCc1cccc(C(F)(F)F)c1	2.4	13.4	5.3	5325	-9.0
CC(NC(=O)/C(C#N)=C1\N=C(NC(=O)c2cccs2)c2ccccc21)c1ccccc1 (centres undefined)	30.0*	9.3	14.9	6060	-2.6
O=C(Nc1ccc(Cl)cn1)c1cccc(S(=O)(=O)N2CCOCC2)c1	4.4	5.7	-0.5	20815*	-10.0
Cn1c(=O)oc2cc(S(=O)(=O)Nc3ccc4c(c3)OCCO4)ccc21	?	-7.7	-0.2	21945*	-1.3
COc1ccccc1C1C(C(N)=O)=C(C)Nc2ncnn21 (centres undefined)	1.2	-0.6	-1.4	16247*	0.1
O=C(COc1ccc(S(=O)(=O)N2CCOCC2)cc1)Nc1ccccc1Cl	0.9	-0.7	1.5	5771	3.1
SMILES	BoNT-A LC inh2	BoNT-F LC inh	Anthrax LF inh2	Autofluor counter	MazF activator
COC(=O)c1cc(NC(=O)c2cc(C(C)(C)C)nn2Cc2ccc(F)cc2)ccc1N1CCOCC1	.	.	.	.	-0.4
COC(=O)Nc1sc2c(c1C(=O)NC1CC1)CCCCCC2	0.0	-0.3	-2.5	16545*	2.3
N[C@@H](Cc1ccccc1)c1nnc(SCc2ccccc2Cl)o1	?	-5.1	1.4	19863*	-2.4
O=C(Nc1ccc2c(c1)OCO2)N1CCN(C/C=C/c2ccccc2)CC1	-1.5	-4.1	-1.7	17067*	-4.8
Cc1ccccc1C(O)c1ccccn1 (centres undefined)	-1.0	-2.2	-0.7	24308*	5.1
O=C1C(F)=CC(COC(c2ccccc2)(c2ccccc2)c2ccccc2)OC1n1cc(F)c(=O)[nH]c1=O (centres undefined)	0.6	-4.8	-5.1	3239	5.2
Nc1ccc2oc3ccccc3c2c1	-1.5	-12.2	-8.3	7346	8.6
CC1(Oc2cccnc2Cl)CCN(Cc2ccc(OC(F)(F)F)cc2)C1 (centres undefined)	-0.4	-1.9	4.5	4028	.
Oc1ccccc1-c1n[nH]c(-c2ccccc2O)n1	0.3	5.3	1.9	4299	9.7
Cc1ccc2nc(SCC(=O)Nc3cccc(F)c3)nc(=O)n2c1	-1.7	-5.0	-2.9	?	2.7
CN(Cc1ccc(OC(F)F)cc1)C(=O)c1cccc(S(=O)(=O)N2CCN(Cc3ccccc3)CC2)c1	-0.4	4.9	4.8	?	3.2
COc1ccc(NC(=O)CSC2CCCCC2)cc1	-2.9	-2.8	2.5	21701*	-2.0
O=C(Nc1ccc(Br)cc1)c1cccnc1N1CCCCC1	7.5	5.4	-7.5	21086*	-13.5
Cc1cc(OCC(=O)OCC(=O)Nc2ccc(Cl)cn2)ccc1Cl	-0.5	-6.1	-2.1	3830	7.5
O=C(Nc1ccccc1C(=O)N1CCOCC1)C1CCCO1 (centres undefined)	5.0	6.0	-4.1	19285*	5.5
O=C(Cn1c(=O)[nH]c2ccsc2c1=O)NC1CCCCCC1	?	-0.9	-3.7	23444*	8.7
O=C(NCCCNC(=O)c1cnccn1)c1ccc(Br)cc1	-1.1	-6.4	16.2	3282	-10.8
O=C(Nc1cccc(NC(=O)c2ccc(Cl)cc2Cl)c1)c1cccnc1	-3.2	-16.9	-4.0	3176	4.0
